Screening data as filed in PubChem BioAssay.
Hsp70 act = Hsp70 transcriptional activation, primary screen; activation, % at 10 µM; actives 0.04% (n = 200,000); AID 1203; HeLa Hsp70 promoter luciferase reporter, luminescence; scaled: vehicle 0, proteasome-inhibitor control 100%;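 active = activation above the mean across all tested compounds plus 3 SD, cutoff set per campaign, cut at about 5.5% in these data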
CHOP inh = CHOP inhibition in unfolded protein response; CHO-K1 CHOP-promoter luciferase, tunicamycin-induced, 15-18 h; inhibition, % at 10 µM; actives 3.8% (n = 220,000); AID 2732;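 active = compounds that reduced the stress-induced luciferase reporter signal by more than about 70% of percent inhibition, limit read from the data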
S1P4 agonist = human S1P4 receptor agonism; O95977; S1P4-expressing cell line, agonist reporter assay; activation, % at 4.98 µM; actives 0.35% (n = 220,000); AID 1509; in the data active = activation above about 11%
Target sequence (O95977 whole entry, looked up): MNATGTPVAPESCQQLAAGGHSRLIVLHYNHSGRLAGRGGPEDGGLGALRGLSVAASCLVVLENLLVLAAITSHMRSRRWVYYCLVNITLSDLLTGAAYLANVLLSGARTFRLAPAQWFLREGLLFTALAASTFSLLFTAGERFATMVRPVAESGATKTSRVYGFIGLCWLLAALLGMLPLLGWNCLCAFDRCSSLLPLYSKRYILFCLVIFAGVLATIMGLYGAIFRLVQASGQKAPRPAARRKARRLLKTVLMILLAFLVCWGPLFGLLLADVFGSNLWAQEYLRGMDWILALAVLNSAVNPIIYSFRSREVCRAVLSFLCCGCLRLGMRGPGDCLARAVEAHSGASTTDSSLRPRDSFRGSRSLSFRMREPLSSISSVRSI
S1P4 antagonist = human S1P4 receptor antagonism. O95977. actives 0.26% (n = 220,000). AID 1510. inhibition, % at 4.98 µM. S1P4-expressing cells, antagonist mode, reporter read-out; in the data active = inhibition above about 29%
CHOP inh conf = confirmation of CHOP induction inhibitors. CHO-CHOP promoter luciferase reporter, tunicamycin-induced, luminescence. inhibition, % at 10 µM. shares compounds with CHOP inh. AID 504437. actives 45% (n = 2,100);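 active = mean of three repeat readings of reporter signal inhibition above a set limit, cut at about 70% in these data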
Numbers stand for hits; n = inactive; x = no result shown. Hits are enriched below; roughly 4.2% of the tested compounds scored in any of these assays.

SMILES | Hsp70 act | CHOP inh | S1P4 agonist | S1P4 antagonist | CHOP inh conf
Cc1ccc(OCC(=O)N/N=C/c2cn[nH]c2-c2ccc(Cl)c(Cl)c2)cc1 | n | 99.2 | n | n | 72.4
Cn1cccc1Cc1nnc(SCC(=O)N2CCCC2)n1CCc1ccccc1 | n | n | n | n | x
Nc1nc(-c2ccc(Cl)cc2)nnc1-c1ccc(Br)cc1 | n | n | n | n | x
CCOc1ccc(-c2nc(N)ncc2Oc2ccccc2Br)c(O)c1 | n | 106 | n | n | n
Cc1cccc(C)c1OCC(O)Cn1c2ccccc2c2ccccc21 (stereo unspecified) | n | 107 | n | n | n
Cc1cccc(NC(=O)CSc2nc(C)c(CC(=O)c3ccc(Br)cc3)c(C)c2C#N)c1C | n | 102.5 | n | n | 106.4
COc1ccc2[nH]c(=O)c(CN(Cc3nnnn3Cc3ccco3)C3CCCCC3)cc2c1 | n | n | n | n | x
COc1ccc(C(=S)Nc2ccc(C)cc2)cc1 | n | n | n | n | x
O=C1C=CC(=O)N1c1ccc(OC(F)F)cc1 | n | 106.8 | n | n | n
COc1ccccc1N1CCN(CC(=O)N2CCCC2)CC1 | n | n | n | n | x
Cn1c2ccccc2c(=O)c2c(=O)n(C3CCCCCC3)c(C3CCCCC3)nc21 | n | 105 | n | n | 122
O=C(N/N=C/c1ccco1)c1cc(-c2ccc3ccccc3c2)n[nH]1 | n | 110.1 | n | n | n
CC(C)N(CCNCC(O)COc1ccc(C(C)(C)c2ccccc2)cc1)C(C)C (stereo unspecified) | n | n | n | n | x
COc1cccc(Nc2ncnc3c2cnn3-c2cccc(C)c2)c1 | n | 105 | n | n | 130
COc1ccc(-c2[nH]ncc2-c2ccc3c(c2)OCCO3)c(O)c1 | n | n | n | n | x
O=C(N/N=C/c1c[nH]c2ccccc12)C1CC1(c1ccccc1)c1ccccc1 (stereo unspecified) | n | 100.3 | n | n | n
COc1cc(C2N(c3ccccc3)CCN2c2ccccc2)ccc1OC(C)=O | n | n | n | n | x
O=C(Nc1ccc2nn(-c3ccccc3)nc2c1)c1ccc2c(c1)OCO2 | n | n | n | n | x
Cc1cc(C)cc(OCc2ccc(C(=O)O)o2)c1 | n | n | n | n | x
CCCCn1c(-c2nonc2N)nc2ccccc21 | n | 100 | n | n | n
Nc1ccc2nc(-c3ccc(N)c(Cl)c3)[nH]c2c1 | n | n | n | n | x
CCOC(=O)Cn1c(=NC(=O)c2nc3ccccc3s2)sc2cc(S(N)(=O)=O)ccc21 | n | 103 | n | n | n
O=C(N/N=C/c1cccc([N+](=O)[O-])c1)c1cccc2cc[nH]c12 | n | 100.6 | n | n | n
CCCC(=O)Nc1cccc(-c2nc3cc(C)c(C)cc3o2)c1 | n | 105 | n | n | n
CC(NC(=O)CSc1nc2sc3c(c2c(=O)n1-c1ccccc1)CCCC3)c1ccccc1 (stereo unspecified) | n | n | n | n | x
SMILES | Hsp70 act | CHOP inh | S1P4 agonist | S1P4 antagonist | CHOP inh conf
CC1Cc2cc(/C=C3/SC(=S)NC3=O)ccc2O1 (stereo unspecified) | x | n | n | n | x
CCc1ccc(-c2cc(C(=O)N/N=C/c3ccco3)[nH]n2)cc1 | n | n | n | n | x
Cc1ccc(Sc2ccc(NC(=O)c3ccc(S(C)(=O)=O)cc3Cl)cc2)cc1 | n | 97.8 | n | n | n
O=c1/c(=C/c2ccccn2)sc2nc3ccccc3n12 | n | n | n | n | x
COc1cc(N=c2ssnc2Cl)c(OC)cc1Cl | n | n | n | n | x
CC1CCCC(C)N1C(=O)CSCc1ccc(Cl)cc1 (stereo unspecified) | n | n | n | n | x
CCCN(CCC)C(=O)CSc1nc2ccccc2c(=O)n1C1CCCC1 | n | 97 | n | n | n
Cc1cc(C(=O)CCl)c(C)n1-c1cccc(S(=O)(=O)N2CCOCC2)c1 | n | 103.1 | n | n | 76.1
CCn1c(=O)c(C(=O)Nc2nc3ccccc3[nH]2)c(O)c2ccccc21 | n | x | n | n | 120
Cc1ccc(C2CC(=O)NC(SCCC(C)C)=C2C#N)cc1 (stereo unspecified) | n | n | n | n | x
CC(C)=NOc1cc(NC(=O)CCl)cc([N+](=O)[O-])c1 | n | 111 | n | n | 110
Cc1cc(C)n(C(=O)c2cc(F)c(F)cc2C)n1 | n | n | n | n | x
CCN(CC)CCOC(=O)c1ccc(N/C=C(/C#N)c2nc(-c3cccc(OC)c3)cs2)cc1 | x | 105 | n | n | 80
